This is a sample that favours compounds with a hit; in the whole collection about 7.5% have one here.
ELG1 genotox: induces genotoxicity in HEK293T cells with luciferase-tagged ELG1 | HEK293T ELG1-luciferase reporter, luminescence, 16 h | Potency, µM (highest dose often 46 µM), without a hit: top-dose activity change, positive = activation, hits mostly activators | hit rate 1.3% among 330,000 | AID 504466; also: % of control where 0% means no effect; nearly all actives have a fitted effect of over 60% in size
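HEK293T cells expressing luciferase-tagged ELG1 were exposed to compound or DMSO vehicle for 16 hr at 37 °C and 5% CO2. Luciferase activity was then measured with ONE-Glo after 30 min at room temperature.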
FLuc modulator: inhibits or activates purified firefly luciferase, miR-21 counter-screen; P08659; Potency, µM (top dose mostly 57.5 µM), for the others: top-dose activity change, negative = inhibition, actives largely listed as inhibitors; hit rate 6.9% among 360,000; purified FLuc, Km substrates, luminescence inhibition; AID 588342;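 also: plate controls were vehicle for no effect and reference inhibitor for full effect; nearly all actives have a fitted effect of over 55% in size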
Target sequence (P08659 whole entry, looked up): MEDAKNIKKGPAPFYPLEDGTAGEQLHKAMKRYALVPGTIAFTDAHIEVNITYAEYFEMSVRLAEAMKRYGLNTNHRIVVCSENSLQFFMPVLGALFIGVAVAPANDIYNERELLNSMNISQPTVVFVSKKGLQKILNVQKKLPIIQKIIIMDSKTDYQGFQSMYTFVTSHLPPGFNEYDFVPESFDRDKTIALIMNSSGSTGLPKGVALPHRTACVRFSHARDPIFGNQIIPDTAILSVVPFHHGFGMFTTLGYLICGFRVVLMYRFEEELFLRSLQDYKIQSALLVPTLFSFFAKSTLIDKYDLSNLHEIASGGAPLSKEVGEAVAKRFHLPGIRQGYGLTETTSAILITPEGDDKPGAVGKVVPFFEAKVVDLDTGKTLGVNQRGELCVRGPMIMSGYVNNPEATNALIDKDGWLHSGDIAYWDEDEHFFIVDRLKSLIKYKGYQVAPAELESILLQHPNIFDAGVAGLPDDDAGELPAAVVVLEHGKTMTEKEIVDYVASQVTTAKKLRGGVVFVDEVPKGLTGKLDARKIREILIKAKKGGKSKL
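Purified P. pyralis luciferase, 10 nM final, with Km-level 10 uM D-luciferin and 10 uM ATP in 50 mM Tris acetate pH 7.5, 10 mM Mg acetate, 0.01% Tween-20, 0.05% BSA; 6-point qHTS titration about 60 µM downward; luminescence read.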
NPC1 promoter act: activates the NPC1 promoter | Huh7 NPC1 promoter luciferase reporter, 24 h | Potency, µM (titrated, usually from 9.22 µM), for the others: at the top dose activation, hits mostly activators | hit rate 2.4% among 320,000; also: % of control where 0% means no effect; nearly all actives have a fitted effect of over 60% in size
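Huh7 cells stably carrying NPC1 promoter–luciferase, plated in Opti-MEM with 10% FBS for 2 h, were exposed to compound in DMSO for 24 h at 37 °C; luciferase reagent was added for 10 min and luminescence read.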
Rab9 prom act: Rab9 promoter activation | hit rate 2.8% among 320,000 | Potency, µM (top dose mostly 9.22 µM), without a hit: at the top dose activation, negative = inhibition, most hits filed as activators | AID 485297 | Huh7 Rab9 promoter-luciferase reporter, luminescence, 24 h; also: % of control where 0% means no effect; nearly all actives have a fitted effect of over 60% in size
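Steps: seed 1500 Huh7 Rab9-luc cells per well, rest 2 h at 37 °C; add compound in DMSO; incubate 24 h; add luciferase reagent, 10 min ambient; read luminescence.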
SMN2 splice enh: enhancers of SMN2 splice variant expression | HEK293 SMN2-luciferase splicing reporter, luminescence, 30-36 h | Potency, µM (doses to about 46.1 µM), for the others: at the highest dose activity change, positive = activation, actives largely listed as activators | hit rate 2.8% among 210,000; also: % of control where 0% means no effect; nearly all actives have a fitted effect of over 55% in size
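HEK293 cells carry an SMN2 minigene-luciferase reporter in which exon 7 inclusion puts luciferase in frame. Cells were seeded at 2000 cells/well, attached for 10-12 hours, then exposed to compounds for 30-36 hours at 37C before ONE-Glo luminescence.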
* hit, by the source's call; [ ] = dose if it differs, or a comment. Calls follow the shape of the dose curve; as a rule, active = well fitted curve in the direction sought with a large enough effect; inconclusive = small, poorly fitted or top-dose-only effect, or another doubt; inactive = no such curve, though single readings can be large; an effect the other way counts as inactive or inconclusive. Potency is read from the fitted curve at half-maximal effect.

Screening Cc1ccc(NC(=S)N2CCCC(O)C2)cc1 (stereo not given) returned ELG1 genotox inconclusive, FLuc modulator 17µM*, NPC1 promoter act 3%, Rab9 prom act 25% and SMN2 splice enh inconclusive.
Screening CC(=O)c1ccc(NC(=O)c2ccc(-c3nc(COc4ccc(C)cc4)c(C)o3)cc2)cc1 returned FLuc modulator -1%.
O=C(c1ccccc1)c1ccc(OC(=O)N2CCOCC2)cc1 was read as ELG1 genotox 3%, FLuc modulator -14%, NPC1 promoter act 13%, Rab9 prom act 16% and SMN2 splice enh -16%.
For O=C(NCc1cccnc1)Nc1ccccc1C(F)(F)F the results were ELG1 genotox 1%, FLuc modulator -1%, NPC1 promoter act -2% and Rab9 prom act -2%.
For Cc1ccc2nc(N/C(=N/S(=O)(=O)c3ccc(F)cc3F)c3ccccc3)sc2c1 the results were ELG1 genotox 11%, FLuc modulator inconclusive, NPC1 promoter act 1% and Rab9 prom act 11%.
Screening Cc1c(C(N)=O)sc2nc(-c3ccccc3)cn12 returned ELG1 genotox inconclusive, FLuc modulator 19µM*, NPC1 promoter act inconclusive, Rab9 prom act inconclusive and SMN2 splice enh 30%.
`COc1cc2cnc(-c3cccnc3)cc2cc1OC` gave ELG1 genotox 12%.
For COC(=O)C1CCN(C(=O)CSc2nc3ccc(OC)cc3[nH]2)CC1 the results were ELG1 genotox 5%, FLuc modulator 0%, NPC1 promoter act 15%, Rab9 prom act -2% and SMN2 splice enh 11%.
`O=C(Nc1ccc(Cl)c(NC(=O)c2cccs2)c1)c1ccco1` gave ELG1 genotox -8%, FLuc modulator inconclusive, NPC1 promoter act -3% and Rab9 prom act 1%.
C(=N\c1nc2ccccc2n1CCN1CCCCC1)/c1ccc2c(c1)OCO2 was read as ELG1 genotox 2%, FLuc modulator -11%, NPC1 promoter act 10%, Rab9 prom act -1% and SMN2 splice enh -6%.
For Nc1ccc(Nc2nc(-c3ccncc3)cs2)cc1 the results were ELG1 genotox inconclusive, FLuc modulator 4.8µM*, NPC1 promoter act inconclusive, Rab9 prom act inconclusive and SMN2 splice enh -3%.
CSc1n[nH]c(NCc2ccc(C)cc2)n1 was read as ELG1 genotox inconclusive, FLuc modulator 24µM*, NPC1 promoter act 29%, Rab9 prom act inconclusive and SMN2 splice enh 16µM*.
For COc1cccc(-c2nc(CS(=O)(=O)c3ccccc3)no2)c1 the results were ELG1 genotox inconclusive, FLuc modulator 12µM*, NPC1 promoter act 2.8µM*, Rab9 prom act 3.2µM* and SMN2 splice enh 11µM*.
For COc1cc(/C=C2\C(=N)N3N=C(S(=O)(=O)CC(C)C)SC3=NC2=O)ccc1OC(=O)c1ccco1 the results were ELG1 genotox -1%[9.26 µM], FLuc modulator inconclusive, NPC1 promoter act 1% and Rab9 prom act 0%.
COc1ccc(CCN2CC(C(=O)N3CCC(O)(c4ccccc4)CC3)CCC2=O)cc1 (stereo not given) was read as ELG1 genotox -7%, FLuc modulator 1%, NPC1 promoter act -3% and Rab9 prom act -1%.
For O=S1(=O)CCN2C(=N1)Sc1c2ccc2c1CCCC2 the results were ELG1 genotox inconclusive, FLuc modulator 15µM*, NPC1 promoter act 16%, Rab9 prom act 17% and SMN2 splice enh 8%.
Screening CN(C)C(=O)c1cc(C(=O)c2ccc(C(F)(F)F)cc2)c[nH]1 returned ELG1 genotox inconclusive, FLuc modulator 13µM*, NPC1 promoter act inconclusive and Rab9 prom act inconclusive.
`CCCOc1ccc2cc(-c3ccccn3)c(=O)oc2c1` gave ELG1 genotox inconclusive, FLuc modulator 0.24µM*, NPC1 promoter act inconclusive, Rab9 prom act 0.45µM* and SMN2 splice enh 0.79µM*.
Screening O=C(O)Cn1cc(/C=c2/sc3nc4ccccc4n3c2=O)c2ccccc21 returned ELG1 genotox 0%, FLuc modulator 11µM*, NPC1 promoter act -1%, Rab9 prom act -3% and SMN2 splice enh 17%.
Screening COC(=O)c1cc(Cl)c(NC(=O)c2cc3ccccc3o2)cc1OC returned ELG1 genotox 0%, FLuc modulator -6%, NPC1 promoter act inconclusive, Rab9 prom act 1.8µM* and SMN2 splice enh 5%.
`COc1ccc2c(c1)CCc1c(C(=O)Nc3cc(OC)c(Cl)cc3OC)noc1-2` gave FLuc modulator -5% and SMN2 splice enh 3%.
`O=C(NC(=S)Nc1ncc(Br)cc1Br)c1ccccc1` gave ELG1 genotox inconclusive, FLuc modulator 21µM*, NPC1 promoter act inconclusive and Rab9 prom act 11%.
`COc1ccc(-c2cccc(C(=O)NCC(=O)O)c2)cc1` gave ELG1 genotox inconclusive, FLuc modulator 13µM*, NPC1 promoter act 15%, Rab9 prom act 25% and SMN2 splice enh inconclusive.
O=C(Nc1ccc(N2CCCC(O)C2)cc1)c1snc2c(=O)[nH]cnc12 (stereo not given) was read as ELG1 genotox inconclusive, FLuc modulator 2.1µM*, NPC1 promoter act 17%, Rab9 prom act 18% and SMN2 splice enh inconclusive.
Screening CC(C)CN(CC(C)C)S(=O)(=O)N1CCC(C(=O)NCc2ccc3c(c2)OCO3)CC1 returned ELG1 genotox -6%, FLuc modulator -2%, NPC1 promoter act -7%, Rab9 prom act 0% and SMN2 splice enh -21%.
For Cc1cc(Cl)ccc1OCC(=O)Nc1cccc(S(=O)(=O)NC2=NCCCCC2)c1 the results were ELG1 genotox -5%, FLuc modulator 13µM*, NPC1 promoter act 8% and Rab9 prom act 1%.
`O=C(NCc1ccccc1)Nc1cccn(Cc2ccccc2F)c1=O` gave ELG1 genotox 4%, FLuc modulator 12µM*, NPC1 promoter act 0%, Rab9 prom act 4% and SMN2 splice enh -26%.
CCc1ccc(NC(=O)c2cnc3n(c2=O)CCS3)cc1 was read as ELG1 genotox 9.2µM*, FLuc modulator 9.5µM*, NPC1 promoter act 29%, Rab9 prom act 4µM* and SMN2 splice enh 26%.
For S=C(Nc1ccc(Oc2ccccc2)cc1)NC1CCCC1 the results were ELG1 genotox 0%, FLuc modulator inconclusive, NPC1 promoter act 2%, Rab9 prom act -6% and SMN2 splice enh inconclusive.
For CC1CCN(Cc2c(O)ccc3c(=O)c(-c4ccc(Cl)cc4)c(C(F)(F)F)oc23)CC1 the results were FLuc modulator 0% and SMN2 splice enh -3%.
For Cn1c(=O)[nH]c(=O)c2c1nc(SCCC(=O)O)n2Cc1cccc(Br)c1 the results were ELG1 genotox 2%, FLuc modulator 3%, NPC1 promoter act -3% and Rab9 prom act 2%.
`CCS(=O)(=O)c1ncc(N(Cc2ccco2)Cc2ccccc2F)c(C(=O)Nc2cccc(Cl)c2)n1` gave FLuc modulator -2%.
`Cc1cc(C)nc(Nc2ccc(O)cc2)n1` gave ELG1 genotox 2%, FLuc modulator -6%, NPC1 promoter act -2% and Rab9 prom act -7%.
